Where a name gives a salt, the structure may show the parent alone. ± gives the standard deviation of the averaged measurements.
Assays:
Test in all cases: growth (OD600 after 10 h); higher = more growth (less inhibition)
[1] = system: E. coli TESEC Alr+ wild-type control; conditions: compound 0.1 mM; raw OD600 reference: median of DMSO wells 0.241, cell-free background 0.041
Experimental: (§1)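 TESEC Mtb Alr E. coli, or the Alr+ wild-type control, in 384-well plates with Prestwick library compounds at 0.1 mM and 1% DMSO, across arabinose induction levels of 1E3 to 1E7 nM. Growth is read as OD600 after 10 h at 37 °C in triplicate biological replicates.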

E. coli TESEC Mtb Alr [2] = conditions: compound 0.1 mM
Experimental: as §1

E. coli TESEC Mtb Asd = conditions: compound 0.1 mM
Experimental: (§2)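 TESEC E. coli strains in which the native enzyme is deleted and replaced by arabinose-inducible Mtb Asd, DapB, CysH or TrpD, each grown in its selective medium. Strains were screened against the Prestwick library at 0.1 mM and 1% DMSO in 384-well format at low and high arabinose induction. Growth is read as OD600 after 10 h in triplicate.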

E. coli TESEC Mtb DapB = conditions: compound 0.1 mM
Experimental: as §2

[3] = system: E. coli TESEC Alr+ wild-type control; conditions: compound 0.1 mM; raw OD600 reference: median of DMSO wells 0.49, cell-free background 0.052
Experimental: (§3)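 TESEC Mtb Alr E. coli (ΔaraC ΔtolC ΔentC Δalr ΔdadX, arabinose-inducible Mtb Alr) or the Alr+ wild-type control strain, grown in defined M9-fructose medium without D-alanine in 96-well plates with Prestwick library compounds at 0.1 mM and 1% DMSO. Low Alr induction is 0.1 µM arabinose and high induction is 10 mM arabinose.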

E. coli TESEC Mtb Alr [4] = conditions: compound 0.1 mM; remark: listed apart in the source
Experimental: as §3

[5] = arabinose 1000 nM, raw OD600 reference: median of DMSO wells 0.294, cell-free background 0.041
[6] = arabinose 10000 nM, raw OD600 reference: median of DMSO wells 0.264, cell-free background 0.041
[7] = arabinose 100000 nM, raw OD600 reference: median of DMSO wells 0.201, cell-free background 0.041
[8] = arabinose 1000000 nM, raw OD600 reference: median of DMSO wells 0.193, cell-free background 0.041
[9] = arabinose 10000000 nM, raw OD600 reference: median of DMSO wells 0.146, cell-free background 0.041
[10] = arabinose induction (level): High, raw OD600 reference: median of DMSO wells 0.331, cell-free background 0.041
[11] = arabinose induction (level): Low, raw OD600 reference: median of DMSO wells 0.417, cell-free background 0.041
[12] = arabinose induction (level): High, raw OD600 reference: median of DMSO wells […], cell-free background 0.041
[13] = arabinose induction (level): Low, raw OD600 reference: median of DMSO wells 0.227, cell-free background 0.041
[14] = arabinose 100 nM, raw OD600 reference: median of DMSO wells 0.413, cell-free background 0.052
[15] = arabinose 10000000 nM, raw OD600 reference: median of DMSO wells […], cell-free background 0.052

Compound	growth [1]	growth (E. coli TESEC Mtb Alr [2]; [5])	growth (E. coli TESEC Mtb Alr [2]; [6])	growth (E. coli TESEC Mtb Alr [2]; [7])	growth (E. coli TESEC Mtb Alr [2]; [8])	growth (E. coli TESEC Mtb Alr [2]; [9])	growth (E. coli TESEC Mtb Asd; [10])	growth (E. coli TESEC Mtb Asd; [11])	growth (E. coli TESEC Mtb DapB; [12])	growth (E. coli TESEC Mtb DapB; [13])	growth [3]	growth (E. coli TESEC Mtb Alr [4]; [14])	growth (E. coli TESEC Mtb Alr [4]; [15])
COc1ccc([C@@H]2Sc3ccccc3N(CCN(C)C)C(=O)[C@@H]2OC(C)=O)cc1 [Diltiazem hydrochloride]	0.184 ± 0.0078	0.239 ± 0.01	0.274 ± 0.014	0.175 ± 0.0049	0.139 ± 0.0028	0.139 ± 0.0037	0.248 ± 0.063	0.434 ± 0.098	0.184 ± 0.035	0.211 ± 0.056	0.476 ± 0.011	0.413 ± 0.0022	0.3 ± 0.013
COc1ccc(CC(C)NCC(O)c2ccc(O)c(NC=O)c2)cc1 (stereo unspecified) [Formoterol fumarate]	0.235 ± 0.0095	0.298 ± 0.0087	0.293 ± 0.011	0.219 ± 0.024	0.18 ± 0.011	0.16 ± 0.0057	0.251 ± 0.018	0.395 ± 0.057	0.212 ± 0.019	0.238 ± 0.025	0.501 ± 0.04	0.41363 ± 5.8e-05	0.306 ± 0.019
CCOC(=O)[C@@](C)(N)Cc1ccc(O)c(O)c1 [Methyldopate hydrochloride]	0.106 ± 0.0036	0.159 ± 0.008	0.185 ± 0.011	0.116 ± 0.0072	0.0901 ± 0.0019	0.116 ± 0.0018	0.163 ± 0.024	0.276 ± 0.13	0.155 ± 0.01	0.152 ± 0.016	0.469 ± 0.013	0.405 ± 0.021	0.339 ± 0.022
CC(=O)[C@H]1CC[C@H]2[C@@H]3C[C@H](C)C4=CC(=O)CC[C@]4(C)[C@H]3[C@@H](O)C[C@]12C [Medrysone]	0.122 ± 0.0039	0.162 ± 0.0096	0.2463 ± 0.002	0.1231 ± 0.00055	0.112 ± 0.003	0.138 ± 0.0029	0.217 ± 0.02	0.385 ± 0.041	0.179 ± 0.018	0.18 ± 0.0064	0.457 ± 0.067	0.399 ± 0.0044	0.213 ± 0.018
CS(=O)(=O)c1ccc(C2=C(c3ccccc3)C(=O)OC2)cc1 [Rofecoxib]	0.182 ± 0.012	0.2483 ± 0.0006	0.242 ± 0.019	0.184 ± 0.037	0.151 ± 0.008	0.144 ± 0.011	0.336 ± 0.1	0.362 ± 0.097	0.205 ± 0.0062	0.213 ± 0.009	0.455 ± 0.041	0.409 ± 0.015	0.302 ± 0.041
C#C[C@]1(O)CC[C@H]2[C@@H]3CCC4=C(CCC(=O)C4)[C@H]3CC[C@@]21C [Norethynodrel]	0.133 ± 0.013	0.142 ± 0.0092	0.107 ± 0.0051	0.157 ± 0.0071	0.0575 ± 0.0014	0.089 ± 0.0065	0.128 ± 0.016	0.13 ± 0.006	0.149 ± 0.0054	0.17 ± 0.01	0.355 ± 0.005	0.399 ± 0.0064	0.17 ± 0.018
CN1CCC(=C2c3ccccc3CCc3sccc32)CC1 [Pizotifen malate]	0.127 ± 0.006	0.133 ± 0.0045	0.0893 ± 0.0025	0.0952 ± 0.0015	0.0482 ± 0.0045	0.0637 ± 0.00071	0.148 ± 0.013	0.181 ± 0.012	0.178 ± 0.0086	0.193 ± 0.0037	0.146 ± 0.012	0.402 ± 0.027	0.132 ± 0.054

Source: the supplement of paper PMC9262897, “Low-cost anti-mycobacterial drug discovery using engineered E. coli” (Nature Communications, 2022)
